Data as given in PubChem BioAssay AID1159580 (chemical genetic matrix, 2015).
Among all 5,500 compounds or so, about 2,000 (36%) were called active. About 18% were inconclusive and are not listed. Cut-off read from the data, not from the text of the source: active = normalized growth mostly below about 0.91 (no sharp cut-off); inconclusive = no clear call, values can overlap the other calls; inactive = mostly above about 0.92. Some of the results follow.

Assay: chemical genetic growth profiling, strain panel (AID 1159580);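 note: tested at 20 µM; growth read once vehicle control cultures reached saturation at 30 °C; 1 = growth at the plate median or of vehicle wells; lower values mean less growth of the strain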
Conditions: growth OD
[1] = S. cerevisiae deletion strains, locus YAR019C, strain CDC15, active compounds read low
[2] = S. cerevisiae deletion strains, locus YBL105C, strain PKC1, active compounds read low
[3] = S. cerevisiae deletion strains, locus YBR135W, strain CKS1, active compounds read low
[4] = S. cerevisiae deletion strains, locus YBR136W, strain MEC1, active compounds read low
[5] = S. cerevisiae deletion strains, locus YBR160W, strain CDC28, active compounds read low
[6] = S. cerevisiae deletion strains, locus YDL017W, strain CDC7, active compounds read low
[7] = S. cerevisiae deletion strains, locus YDL028C, strain MPS1, active compounds read low
[8] = S. cerevisiae deletion strains, locus YDL101C, strain DUN1, active compounds read low
[9] = S. cerevisiae deletion strains, locus YDL108W, strain KIN28, active compounds read low
[10] = S. cerevisiae deletion strains, locus YDL132W, strain cdc53, active compounds read low
[11] = S. cerevisiae deletion strains, locus YDL214C, strain PRR2, active compounds read low
[12] = S. cerevisiae deletion strains, locus YDR052C, strain DBF4, active compounds read low
[13] = S. cerevisiae deletion strains, locus YDR054C, strain cdc34, active compounds read low
[14] = S. cerevisiae deletion strains, locus YDR226W, strain ADK1, active compounds read low
[15] = S. cerevisiae deletion strains, locus YDR477W, strain SNF1, active compounds read low
[16] = S. cerevisiae deletion strains, locus YER123W, strain YCK3, active compounds read low
[17] = S. cerevisiae deletion strains, locus YER133W, strain GLC7, active compounds read low
[18] = S. cerevisiae deletion strains, locus YFL009W, strain cdc4, active compounds read low
[19] = S. cerevisiae deletion strains, locus YFL029C, strain CAK1, active compounds read low
[20] = S. cerevisiae deletion strains, locus YFR003C, strain YPI1, active compounds read low
[21] = S. cerevisiae deletion strains, locus YFR019W, strain FAB1, active compounds read low
[22] = S. cerevisiae deletion strains, locus YFR028C, strain CDC14, active compounds read low
[23] = S. cerevisiae deletion strains, locus YGR040W, strain KSS1, active compounds read low
[24] = S. cerevisiae deletion strains, locus YGR052W, strain FMP48, active compounds read low
[25] = S. cerevisiae deletion strains, locus YGR092W, strain DBF2, active compounds read low
[26] = S. cerevisiae deletion strains, locus YHR030C, strain SLT2, active compounds read low
[27] = S. cerevisiae deletion strains, locus YHR079C, strain IRE1, active compounds read low
[28] = S. cerevisiae deletion strains, locus YHR082C, strain KSP1, active compounds read low
[29] = S. cerevisiae deletion strains, locus YHR205W, strain SCH9, active compounds read low
[30] = S. cerevisiae deletion strains, locus YIL147C, strain SLN1, active compounds read low
[31] = S. cerevisiae deletion strains, locus YJL095W, strain BCK1, active compounds read low
[32] = S. cerevisiae deletion strains, locus YJL128C, strain PBS2, active compounds read low
[33] = S. cerevisiae deletion strains, locus YJL157C, strain FAR1, active compounds read low
[34] = S. cerevisiae deletion strains, locus YJR016C, strain ILV3, active compounds read low
[35] = S. cerevisiae deletion strains, locus YJR066W, strain TOR1 (second series), active compounds read low
[36] = S. cerevisiae deletion strains, locus YJR066W, strain TOR1, active compounds read low
[37] = S. cerevisiae deletion strains, locus YKL048C, strain ELM1, active compounds read low
[38] = S. cerevisiae deletion strains, locus YKL067W, strain YNK1, active compounds read low
[39] = S. cerevisiae deletion strains, locus YKL101W, strain HSL1, active compounds read low
[40] = S. cerevisiae deletion strains, locus YKL193C, strain SDS22, active compounds read low
[41] = S. cerevisiae deletion strains, locus YKL203C, strain TOR2, active compounds read low
[42] = S. cerevisiae deletion strains, locus YLR113W, strain HOG1, active compounds read low
[43] = S. cerevisiae deletion strains, locus YLR133W, strain CKI1, active compounds read low
[44] = S. cerevisiae deletion strains, locus YLR403W, strain SFP1, active compounds read low
[45] = S. cerevisiae deletion strains, locus YML070W, strain DAK1, active compounds read low
[46] = S. cerevisiae deletion strains, locus YMR001C, strain CDC5, active compounds read low
[47] = S. cerevisiae deletion strains, locus YMR205C, strain PFK2 (second series), active compounds read low
[48] = S. cerevisiae deletion strains, locus YMR277W, strain FCP1, active compounds read low
[49] = S. cerevisiae deletion strains, locus YNL006W, strain LST8, active compounds read low
[50] = S. cerevisiae deletion strains, locus YNL020C, strain ARK1, active compounds read low
[51] = S. cerevisiae deletion strains, locus YNL161W, strain CBK1, active compounds read low
[52] = S. cerevisiae deletion strains, locus YNL183C, strain NPR1, active compounds read low
[53] = S. cerevisiae deletion strains, locus YNL207W, strain RIO2, active compounds read low
[54] = S. cerevisiae deletion strains, locus YNL222W, strain SSU72, active compounds read low
[55] = S. cerevisiae deletion strains, locus YNL307C, strain MCK1 (second series), active compounds read low
[56] = S. cerevisiae deletion strains, locus YOL078W, strain AVO1, active compounds read low
[57] = S. cerevisiae deletion strains, locus YOL136C, strain PFK27, active compounds read low
[58] = S. cerevisiae deletion strains, locus YOR061W, strain CKA2, active compounds read low
[59] = S. cerevisiae deletion strains, locus YOR119C, strain RIO1, active compounds read low
[60] = S. cerevisiae deletion strains, locus YOR231W, strain MKK1, active compounds read low
[61] = S. cerevisiae deletion strains, locus YOR329C, strain SCD5, active compounds read low
[62] = S. cerevisiae deletion strains, locus YPL031C, strain PHO85, active compounds read low
[63] = S. cerevisiae deletion strains, locus YPL153C, strain RAD53, active compounds read low
[64] = S. cerevisiae deletion strains, locus YPL204W, strain HRR25, active compounds read low
[65] = S. cerevisiae deletion strains, locus YPL209C, strain IPL1, active compounds read low
[66] = S. cerevisiae deletion strains, locus YPL256C, strain CLN2, active compounds read low
[67] = S. cerevisiae deletion strains, locus YPR025C, strain CCL1, active compounds read low
[68] = S. cerevisiae deletion strains, locus YPR106W, strain ISR1, active compounds read low
[69] = S. cerevisiae deletion strains, locus YPR111W, strain DBF20, active compounds read low
[70] = S. cerevisiae deletion strains, strain NNK1, active compounds read low
[71] = S. cerevisiae deletion strains, strain TSCII, active compounds read low
[72] = S. cerevisiae deletion strains, locus YAL013W, strain DEP1, active compounds read low
[73] = S. cerevisiae deletion strains, locus YBR229C, strain ROT2, active compounds read low
[74] = S. cerevisiae deletion strains, locus YDL134C, strain PPH21, active compounds read low
[75] = S. cerevisiae deletion strains, locus YDR150W, strain NUM1, active compounds read low
[76] = S. cerevisiae deletion strains, locus YEL061C, strain CIN8, active compounds read low
[77] = S. cerevisiae deletion strains, locus YGR078C, strain PAC10, active compounds read low
[78] = S. cerevisiae deletion strains, locus YHR087W, strain rtc3, active compounds read low
[79] = S. cerevisiae deletion strains, locus YJR043C, strain POL32, active compounds read low
[80] = S. cerevisiae deletion strains, locus YJR075W, strain HOC1, active compounds read low
[81] = S. cerevisiae deletion strains, locus YLR039C, strain RIC1, active compounds read low
[82] = S. cerevisiae deletion strains, locus YLR058C, strain SHM2 (second series), active compounds read low
[83] = S. cerevisiae deletion strains, locus YLR085C, strain ARP6, active compounds read low
[84] = S. cerevisiae deletion strains, locus YLR262C, strain YPT6, active compounds read low
[85] = S. cerevisiae deletion strains, locus YML094W, strain GIM5, active compounds read low
[86] = S. cerevisiae deletion strains, locus YMR219W, strain ESC1, active compounds read low
[87] = S. cerevisiae deletion strains, locus YMR263W, strain SAP30, active compounds read low
[88] = S. cerevisiae deletion strains, locus YNL153C, strain GIM3, active compounds read low
[89] = S. cerevisiae deletion strains, locus YNL298W, strain CLA4 (second series), active compounds read low
[90] = S. cerevisiae deletion strains, locus YNL322C, strain KRE1, active compounds read low
[91] = S. cerevisiae deletion strains, locus YNR030W, strain Alg12, active compounds read low
[92] = S. cerevisiae deletion strains, locus YOL006C, strain TOP1, active compounds read low
[93] = S. cerevisiae deletion strains, locus YPL055C, strain LGE1, active compounds read low
[94] = S. cerevisiae deletion strains, locus YPL241C, strain CIN2, active compounds read low
[95] = S. cerevisiae deletion strains, locus YPR135W, strain CTF4, active compounds read low

Measured: normalized growth

CC1CCc2c(sc3ncnc(Sc4ccccc4)c23)C1 (centres undefined)
active: [26] 1.19 [resistant]
inactive: [1] 0.992 | [2] 0.972 | [3] 0.979 | [4] 0.978 | [5] 0.983 | [6] 0.981 | [7] 0.978 | [8] 0.978 | [9] 0.976 | [10] 0.977 | [11] 0.945 | [12] 0.98 | [13] 0.981 | [14] 0.979 | [15] 0.952 | [16] 0.926 | [17] 0.956 | [18] 0.983 | [19] 0.987 | [20] 0.977 | [21] 0.966 | [22] 0.975 | [23] 0.937 | [24] 1 | [25] 0.991 | [27] 1.11 | [28] 1.06 | [29] 0.992 | [30] 0.977 | [31] 0.996 | [32] 0.94 | [33] 0.962 | [34] 0.984 | [35] 0.948 | [36] 1.09 | [37] 0.966 | [38] 0.948 | [39] 0.931 | [40] 0.983 | [41] 1.04 | [42] 0.886 | [43] 0.946 | [44] 0.968 | [45] 0.936 | [46] 0.984 | [47] 0.95 | [48] 0.98 | [49] 0.99 | [50] 0.943 | [51] 0.98 | [52] 1.03 | [53] 0.976 | [54] 0.989 | [55] 0.969 | [56] 0.976 | [57] 0.913 | [58] 0.935 | [59] 1.02 | [60] 0.925 | [61] 0.983 | [62] 0.945 | [63] 0.941 | [64] 0.92 | [65] 0.982 | [66] 1.02 | [67] 0.982 | [68] 0.984 | [69] 0.96 | [70] 0.981 | [71] 0.979

Cc1ccc(C(=O)Nc2ccc3ccccc3n2)cc1
inactive: [1] 0.956 | [2] 0.954 | [3] 0.958 | [4] 0.965 | [5] 0.95 | [6] 0.964 | [7] 0.964 | [8] 0.96 | [9] 0.963 | [10] 0.96 | [11] 0.92 | [12] 0.976 | [13] 0.94 | [14] 0.956 | [15] 0.937 | [16] 0.906 | [17] 0.929 | [18] 0.954 | [19] 0.956 | [20] 0.961 | [21] 0.983 | [22] 0.944 | [23] 0.925 | [24] 0.99 | [25] 0.892 | [26] 0.938 | [27] 0.933 | [28] 0.994 | [29] 0.954 | [30] 0.963 | [31] 0.952 | [32] 0.954 | [33] 0.917 | [34] 0.946 | [35] 0.918 | [36] 0.978 | [37] 0.948 | [38] 0.93 | [39] 0.95 | [40] 0.957 | [41] 0.986 | [43] 0.944 | [44] 0.934 | [45] 0.901 | [46] 0.966 | [47] 0.941 | [48] 0.956 | [49] 0.966 | [50] 0.947 | [51] 0.944 | [52] 0.959 | [53] 0.964 | [54] 0.95 | [55] 0.93 | [56] 0.958 | [57] 0.92 | [58] 0.964 | [59] 1.01 | [60] 0.921 | [61] 0.962 | [62] 0.948 | [63] 0.928 | [64] 0.937 | [65] 0.949 | [66] 0.876 | [67] 0.959 | [68] 0.949 | [69] 0.945 | [70] 0.956 | [71] 0.957
active: [42] 0.857

COC(=O)Cc1nc(NC(=O)c2ccccc2)sc1C
inactive: [72] 1.02 | [73] 1 | [8] 0.972 | [74] 1.01 | [75] 0.994 | [76] 1.02 | [77] 0.999 | [26] 0.977 | [78] 0.98 | [79] 1.01 | [80] 1 | [81] 1.02 | [82] 1 | [83] 0.889 | [84] 1.12 | [85] 0.948 | [86] 0.994 | [87] 1 | [88] 1 | [89] 1.02 | [90] 1.01 | [91] 0.983 | [92] 0.976 | [93] 0.927 | [94] 0.944 | [95] 1

Cc1ccc(C(=O)NNC(=O)c2ccncc2)c(C)c1
inactive: [72] 0.994 | [73] 0.993 | S. cerevisiae deletion strains, locus YCL061C, strain MRC1, active compounds read low 1.01 | [8] 1.02 | [74] 1 | [75] 0.925 | [76] 0.993 | [77] 1 | S. cerevisiae deletion strains, locus YGR229C, strain SMI1, active compounds read low 1.01 | [26] 1.01 | [78] 1 | [79] 1.01 | [80] 1.03 | S. cerevisiae deletion strains, locus YKL190W, strain CNB1, active compounds read low 1.01 | [81] 1.03 | [82] 0.994 | [83] 0.98 | [84] 1.02 | [85] 0.983 | [86] 0.988 | [87] 0.965 | S. cerevisiae deletion strains, locus YMR307W, strain GAS1, active compounds read low 1.01 | [88] 1.01 | [89] 1.03 | [90] 0.991 | [91] 1.01 | [92] 1.06 | [93] 0.934 | [94] 0.998 | [95] 1.08 | S. cerevisiae strains, strain wild type, active compounds read low 1.01
